# Laboratory results as given in paper PMC7862700, “An all-to-all approach to the identification of sequence-specific readers for epigenetic DNA modifications on cytosine”.
# What was measured:
# Experiment in all cases: DAPPL (digital affinity profiling via proximity ligation, sequencing); 10 mM Tris-HCl pH 7.5, 50 mM NaCl, 1 mM DTT, 4% glycerol, room temperature, 30 min; GST-TFs on glutathione beads, 16-mer random dsDNA library, 0.1% formaldehyde crosslink after washing; high values mean tight binding
# [1] = target: T1, GABPA (Homo sapiens, UniProt Q06546 1-454); conditions: protein: recombinant; tags: N-terminal GST; dsDNA, one strand shown
# T1 sequence: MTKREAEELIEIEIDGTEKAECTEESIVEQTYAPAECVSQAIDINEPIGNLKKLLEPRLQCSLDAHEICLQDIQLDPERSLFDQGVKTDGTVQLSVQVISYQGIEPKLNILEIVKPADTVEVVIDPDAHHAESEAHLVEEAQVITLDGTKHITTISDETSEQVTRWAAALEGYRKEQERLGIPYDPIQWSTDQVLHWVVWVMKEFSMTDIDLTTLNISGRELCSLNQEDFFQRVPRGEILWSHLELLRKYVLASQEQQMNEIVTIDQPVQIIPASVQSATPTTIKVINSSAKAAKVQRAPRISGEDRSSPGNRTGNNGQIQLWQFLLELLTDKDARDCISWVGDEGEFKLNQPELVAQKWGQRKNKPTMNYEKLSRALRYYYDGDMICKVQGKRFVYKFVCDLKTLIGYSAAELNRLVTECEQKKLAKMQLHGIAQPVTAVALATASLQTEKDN
# Outline: (§1)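 In yeast, human transcription factors were expressed with a GST fusion, then pulled down on glutathione beads and given DNA barcodes. Pooled with a tag-only sample, they were exposed to 200 nmole of a 16-mer random double-stranded DNA library (Tris/NaCl/DTT/glycerol buffer, room temperature, 30 min), washed, crosslinked with 0.1% formaldehyde, proximity-ligated using BsaI/T4 ligase for 1 h at 37 °C, PCR-amplified and read on an Illumina NextSeq500. Each hexamer's frequency of reads for a factor, divided by the matching frequency for the tag-only sample, gives the binding signal.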
# [2] = target: T2, ERG (Homo sapiens, UniProt P11308 1-479); conditions: protein: recombinant; tags: N-terminal GST; dsDNA, one strand shown
# T2 sequence: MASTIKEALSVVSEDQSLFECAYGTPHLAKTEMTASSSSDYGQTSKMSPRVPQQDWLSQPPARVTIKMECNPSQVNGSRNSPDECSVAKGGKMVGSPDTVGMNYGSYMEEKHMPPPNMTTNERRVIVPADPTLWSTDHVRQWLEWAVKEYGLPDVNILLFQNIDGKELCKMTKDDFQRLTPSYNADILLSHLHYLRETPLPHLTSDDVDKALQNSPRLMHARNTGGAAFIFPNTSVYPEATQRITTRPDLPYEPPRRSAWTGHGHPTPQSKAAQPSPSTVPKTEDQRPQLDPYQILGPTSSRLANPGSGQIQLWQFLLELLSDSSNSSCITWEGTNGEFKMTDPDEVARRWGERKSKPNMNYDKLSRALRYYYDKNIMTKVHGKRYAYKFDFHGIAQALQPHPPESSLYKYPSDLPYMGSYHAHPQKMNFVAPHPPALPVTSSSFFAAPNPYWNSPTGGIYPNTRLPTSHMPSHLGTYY
# Outline: as §1
# [3] = target: T3, FEV (Homo sapiens, UniProt Q99581 1-238); conditions: protein: recombinant; tags: N-terminal GST; dsDNA, one strand shown
# T3 sequence: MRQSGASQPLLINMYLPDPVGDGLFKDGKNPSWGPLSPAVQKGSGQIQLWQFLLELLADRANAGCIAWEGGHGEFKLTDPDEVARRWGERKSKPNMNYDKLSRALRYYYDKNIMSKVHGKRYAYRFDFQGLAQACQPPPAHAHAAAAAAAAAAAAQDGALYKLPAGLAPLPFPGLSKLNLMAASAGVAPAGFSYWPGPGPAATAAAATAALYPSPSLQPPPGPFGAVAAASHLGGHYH
# Outline: as §1
# [4] = target: HSF1 (Homo sapiens, UniProt Q00613 1-529); conditions: protein: recombinant; tags: N-terminal GST; chain copies: 3; dsDNA, one strand shown
# Sequence of HSF1 (Q00613 whole entry): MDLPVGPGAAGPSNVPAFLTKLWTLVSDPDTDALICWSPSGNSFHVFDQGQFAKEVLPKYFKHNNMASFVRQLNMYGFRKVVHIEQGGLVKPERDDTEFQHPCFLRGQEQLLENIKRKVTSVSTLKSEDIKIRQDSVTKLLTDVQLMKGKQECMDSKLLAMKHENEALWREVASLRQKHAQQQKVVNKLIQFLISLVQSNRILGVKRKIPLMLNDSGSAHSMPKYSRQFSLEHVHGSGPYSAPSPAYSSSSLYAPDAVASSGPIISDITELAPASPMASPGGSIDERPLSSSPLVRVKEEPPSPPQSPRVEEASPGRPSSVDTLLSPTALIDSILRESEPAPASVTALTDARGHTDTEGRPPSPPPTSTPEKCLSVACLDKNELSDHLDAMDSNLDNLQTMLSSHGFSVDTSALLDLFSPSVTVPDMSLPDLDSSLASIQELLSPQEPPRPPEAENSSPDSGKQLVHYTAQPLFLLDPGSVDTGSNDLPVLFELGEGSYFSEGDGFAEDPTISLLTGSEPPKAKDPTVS
# Outline: as §1
# [5] = target: T4, SPIC (Homo sapiens, UniProt Q8N5J4 1-248); conditions: protein: recombinant; tags: N-terminal GST; dsDNA, one strand shown
# T4 sequence: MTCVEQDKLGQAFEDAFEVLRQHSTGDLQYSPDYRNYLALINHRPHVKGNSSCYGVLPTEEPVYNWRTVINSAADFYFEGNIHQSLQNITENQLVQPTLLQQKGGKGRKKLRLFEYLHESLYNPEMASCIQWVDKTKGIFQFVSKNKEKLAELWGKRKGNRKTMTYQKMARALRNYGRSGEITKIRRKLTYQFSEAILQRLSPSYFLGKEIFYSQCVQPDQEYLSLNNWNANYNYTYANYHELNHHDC
# Outline: as §1
# [6] = target: CRX (Homo sapiens, UniProt O43186 1-299); conditions: protein: recombinant; tags: N-terminal GST; dsDNA, one strand shown
# Sequence of CRX (O43186 whole entry): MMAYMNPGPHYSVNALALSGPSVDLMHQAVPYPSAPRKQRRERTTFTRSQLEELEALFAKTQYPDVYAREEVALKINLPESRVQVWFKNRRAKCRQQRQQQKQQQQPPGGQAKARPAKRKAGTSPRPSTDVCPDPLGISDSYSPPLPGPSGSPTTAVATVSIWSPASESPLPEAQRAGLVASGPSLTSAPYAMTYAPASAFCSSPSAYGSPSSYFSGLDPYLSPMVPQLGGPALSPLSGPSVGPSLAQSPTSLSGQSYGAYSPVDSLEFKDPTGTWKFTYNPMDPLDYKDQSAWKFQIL
# Outline: as §1
# [7] = target: ETV1 (Homo sapiens, UniProt P50549 1-477); conditions: protein: recombinant; tags: N-terminal GST; dsDNA, one strand shown
# Sequence of ETV1 (P50549 whole entry): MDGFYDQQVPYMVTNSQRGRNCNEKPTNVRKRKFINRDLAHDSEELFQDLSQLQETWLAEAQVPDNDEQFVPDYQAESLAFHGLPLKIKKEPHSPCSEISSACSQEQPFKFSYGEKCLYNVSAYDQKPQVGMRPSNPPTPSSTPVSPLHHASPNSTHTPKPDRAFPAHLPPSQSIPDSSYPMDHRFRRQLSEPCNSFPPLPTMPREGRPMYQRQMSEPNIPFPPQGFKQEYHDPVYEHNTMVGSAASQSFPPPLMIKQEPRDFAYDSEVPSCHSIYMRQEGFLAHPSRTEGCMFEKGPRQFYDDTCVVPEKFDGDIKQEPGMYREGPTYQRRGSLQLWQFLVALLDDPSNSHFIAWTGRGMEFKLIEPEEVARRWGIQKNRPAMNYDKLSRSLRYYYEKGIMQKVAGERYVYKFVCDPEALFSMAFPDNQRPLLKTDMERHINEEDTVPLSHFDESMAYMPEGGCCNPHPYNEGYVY
# Outline: as §1
# [8] = target: T5, ERF (Homo sapiens, UniProt P50548 1-548); conditions: protein: recombinant; tags: N-terminal GST; dsDNA, one strand shown
# T5 sequence: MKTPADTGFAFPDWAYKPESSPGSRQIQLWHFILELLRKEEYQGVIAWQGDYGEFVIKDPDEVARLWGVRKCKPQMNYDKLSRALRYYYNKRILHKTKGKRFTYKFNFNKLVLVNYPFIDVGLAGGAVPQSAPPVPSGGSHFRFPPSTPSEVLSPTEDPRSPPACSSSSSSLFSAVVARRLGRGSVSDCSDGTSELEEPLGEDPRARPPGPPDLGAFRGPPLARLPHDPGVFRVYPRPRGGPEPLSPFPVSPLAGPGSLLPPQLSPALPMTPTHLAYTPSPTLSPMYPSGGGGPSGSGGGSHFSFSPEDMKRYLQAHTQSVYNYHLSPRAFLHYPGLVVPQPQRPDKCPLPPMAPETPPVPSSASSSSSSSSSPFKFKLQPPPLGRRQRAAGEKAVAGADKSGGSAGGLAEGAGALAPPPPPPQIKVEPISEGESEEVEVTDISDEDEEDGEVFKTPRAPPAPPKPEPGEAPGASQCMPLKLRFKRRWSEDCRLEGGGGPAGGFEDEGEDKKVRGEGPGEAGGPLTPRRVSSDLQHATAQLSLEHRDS
# Outline: as §1
# [9] = target: T6, ETV3L (Homo sapiens, UniProt Q6ZN32 1-361); conditions: protein: recombinant; tags: N-terminal GST; dsDNA, one strand shown
# T6 sequence: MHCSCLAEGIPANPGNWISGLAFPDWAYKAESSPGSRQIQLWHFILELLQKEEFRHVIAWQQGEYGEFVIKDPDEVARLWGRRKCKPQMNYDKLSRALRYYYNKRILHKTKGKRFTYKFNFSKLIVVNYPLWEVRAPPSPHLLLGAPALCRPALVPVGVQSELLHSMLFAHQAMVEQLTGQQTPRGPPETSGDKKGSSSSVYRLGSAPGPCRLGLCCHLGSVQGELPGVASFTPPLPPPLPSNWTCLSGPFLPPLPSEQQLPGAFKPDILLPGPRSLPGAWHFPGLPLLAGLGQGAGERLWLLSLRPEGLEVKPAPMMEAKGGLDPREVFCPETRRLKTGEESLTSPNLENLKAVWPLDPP
# Outline: as §1
# [10] = target: T7, ETS2 (Homo sapiens, UniProt P15036 1-469); conditions: protein: recombinant; tags: N-terminal GST; dsDNA, one strand shown
# T7 sequence: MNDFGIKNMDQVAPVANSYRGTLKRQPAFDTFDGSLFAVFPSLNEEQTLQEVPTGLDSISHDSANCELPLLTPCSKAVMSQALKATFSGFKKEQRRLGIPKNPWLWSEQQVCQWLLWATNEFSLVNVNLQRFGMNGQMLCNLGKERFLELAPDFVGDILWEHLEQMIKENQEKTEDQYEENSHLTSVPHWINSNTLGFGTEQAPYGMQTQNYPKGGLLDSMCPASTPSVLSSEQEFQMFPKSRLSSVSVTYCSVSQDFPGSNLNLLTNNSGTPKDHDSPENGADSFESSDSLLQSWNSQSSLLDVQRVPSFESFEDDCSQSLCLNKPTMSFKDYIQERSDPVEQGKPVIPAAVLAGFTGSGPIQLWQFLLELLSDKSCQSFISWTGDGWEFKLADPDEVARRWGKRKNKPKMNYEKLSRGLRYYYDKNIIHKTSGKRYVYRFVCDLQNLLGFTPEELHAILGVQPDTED
# Outline: as §1
# [11] = target: T8, ETV7 (Homo sapiens, UniProt Q9Y603 1-341); conditions: protein: recombinant; tags: N-terminal GST; dsDNA, one strand shown
# T8 sequence: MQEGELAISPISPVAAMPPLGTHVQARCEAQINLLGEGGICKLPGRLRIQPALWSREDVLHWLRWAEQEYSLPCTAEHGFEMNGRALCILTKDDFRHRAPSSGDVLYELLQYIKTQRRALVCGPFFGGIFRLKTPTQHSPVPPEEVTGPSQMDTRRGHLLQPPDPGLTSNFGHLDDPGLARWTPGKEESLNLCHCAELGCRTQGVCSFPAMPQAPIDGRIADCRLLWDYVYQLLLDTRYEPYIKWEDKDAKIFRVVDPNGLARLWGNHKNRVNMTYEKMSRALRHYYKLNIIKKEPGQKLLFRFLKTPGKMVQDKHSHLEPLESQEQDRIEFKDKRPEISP
# Outline: as §1
# [12] = target: T9, ELK4 (Homo sapiens, UniProt P28324-2 1-405); conditions: protein: recombinant; tags: N-terminal GST; dsDNA, one strand shown
# T9 sequence: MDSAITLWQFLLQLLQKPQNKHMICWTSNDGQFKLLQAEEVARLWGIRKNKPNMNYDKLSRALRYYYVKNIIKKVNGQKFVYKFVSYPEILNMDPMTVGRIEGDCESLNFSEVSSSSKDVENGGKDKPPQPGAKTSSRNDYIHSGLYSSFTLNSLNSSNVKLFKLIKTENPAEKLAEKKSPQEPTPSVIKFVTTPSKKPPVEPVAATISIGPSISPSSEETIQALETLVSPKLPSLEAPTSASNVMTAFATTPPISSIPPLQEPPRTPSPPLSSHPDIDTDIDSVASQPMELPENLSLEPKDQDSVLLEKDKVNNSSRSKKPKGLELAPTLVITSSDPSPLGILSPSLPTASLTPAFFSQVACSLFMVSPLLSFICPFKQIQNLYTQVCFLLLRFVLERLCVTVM
# Outline: as §1
sequence,measurement,setting,value
TTAGGC,binding signal,[1],"1.02 fold enrichment (6-mer frequency, TF over GST control)"
same,binding signal,[2],"1.03 fold enrichment (6-mer frequency, TF over GST control)"
same,binding signal,[3],"1 fold enrichment (6-mer frequency, TF over GST control)"
same,binding signal,[4],"1.37 fold enrichment (6-mer frequency, TF over GST control)"
same,binding signal,[5],"1.08 fold enrichment (6-mer frequency, TF over GST control)"
same,binding signal,[6],"2.06 fold enrichment (6-mer frequency, TF over GST control)"
same,binding signal,[7],"1.03 fold enrichment (6-mer frequency, TF over GST control)"
same,binding signal,[8],"1.02 fold enrichment (6-mer frequency, TF over GST control)"
same,binding signal,[9],"1.01 fold enrichment (6-mer frequency, TF over GST control)"
same,binding signal,[10],"1.01 fold enrichment (6-mer frequency, TF over GST control)"
same,binding signal,[11],"1.16 fold enrichment (6-mer frequency, TF over GST control)"
CCCAGA,binding signal,[4],"1.31 fold enrichment (6-mer frequency, TF over GST control)"
same,binding signal,[12],"1.01 fold enrichment (6-mer frequency, TF over GST control)"
TTAGTG,binding signal,[4],"1.3 fold enrichment (6-mer frequency, TF over GST control)"
same,binding signal,[12],"1.11 fold enrichment (6-mer frequency, TF over GST control)"
same,binding signal,[6],"1.89 fold enrichment (6-mer frequency, TF over GST control)"
